# Assay results as given in PubChem BioAssay AID686979 (National Center for Advancing Translational Sciences (NCATS), 2013).
# The whole screen tested about 420,000 compounds, of which about 50,000 (12%) were called active. A call without a number means that no potency is given here. Roughly 26% stayed inconclusive and do not appear here. Only a selection was taken, and actives are over-represented in it overall. Unmarked numbers belong to inactive results. The call rests on the fitted dose curve; in most records, active means well fitted inhibition curve with a large enough effect; inconclusive means small, poorly fitted or top-dose-only effect; inactive means flat fitted curve, though single readings scatter.
# Assay: qHTS for Inhibitors of human tyrosyl-DNA phosphodiesterase 1 (TDP1): qHTS in cells in presence of CPT; further: nearly all actives have a fitted effect of over 55% in size
# Details: chicken DT40 Tdp1-/-;hTDP1 cells + 20 nM CPT, ATP luminescence, 48 h; series mostly up to 46.2 µM
# In short: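 Chicken DT40 Tdp1-/- cells stably complemented with human TDP1 were seeded at 400 cells/well in medium containing 20 nM camptothecin, exposed to pin-transferred compounds, and grown at 37 °C for at least 48 hr. Viability was read as ATP luminescence.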
# Potency means the concentration at half of the fitted maximal effect.
Compound,Potency,"activity change, negative = growth inhibition"
Cc1ccc(C)c(NC(=O)C2CCCN2C(=O)OC(C)(C)C)c1 (configuration not stated),inactive,–
O=C(CSc1nc2[nH]ncc2c(=O)[nH]1)Nc1ccc(F)cc1,inactive,–
O=C(COC(=O)c1ncc(Cl)c(Cl)c1Cl)NCc1cccs1,inactive,–
CCCNC(=O)c1onc(CSc2ccc(F)cc2)c1C(=O)NC(C)C,inactive,–
CC1CCN(C(=O)CCc2nnc3ccc(NCc4ccco4)nn23)CC1,inactive,–
CCOC(=O)c1cnc2c(C)cc(C)cc2c1Nc1ccc(N2CCOCC2)cc1,25.9 µM (active),–
Cc1ccc(NC(=O)Cc2nnc(SCC(=O)Nc3nncs3)n2C)cc1,inactive,–
O=C(c1ncn2c1c(=O)[nH]c1ccccc12)N1CCc2ccccc2C1,inactive,–
COc1ccc(N2CCN(C(=O)c3cn(C)c4ccc(S(=O)(=O)N5CCOCC5)cc4c3=O)CC2)cc1,inactive,–
O=C(NCCSc1ncc(-c2ccccc2)[nH]1)c1ccco1,inactive,–
Cc1ccc(Oc2cnn(-c3ccccc3)c(=O)c2Br)cc1,inactive,–
Cc1ccc(-n2ncc3c(N4CCC(C(N)=O)CC4)ncnc32)cc1,inactive,–
CSc1nc2nc3c(c(=O)n2[nH]1)CCC3,inactive,–
Cn1c(=O)c(CCc2ccccc2)nc2cnc(Nc3ccccc3)nc21,inactive,–
COc1cccc(CNn2cn[nH]c2=S)c1OCc1ccccc1,inactive,–
CS(=O)(=O)c1ccc(Cl)c(NC(=O)COC(=O)c2ncc(Cl)c(Cl)c2Cl)c1,inactive,–
CCn1ccnc1C[C@@H]1COc2ccccc2O1,inactive,–
Cc1ccc(-c2nc3c(C)cc(Br)cn3c2Cc2ccccc2)cc1,inactive,–
C[C@@H]1NC(=O)[C@@]2(C)[C@@H](c3ccccc3)[C@H]3COc4ccccc4[C@@H]3N2C1=O,inactive,–
Nc1ncc(-c2cc3ccccc3oc2=O)s1,inactive,–
CN(CCC#N)c1ccc(C=O)cc1,inactive,–
Cc1ccc(S(=O)(=O)Nc2ccc3ncccc3c2)cc1,10.3 µM (active),–
O=C(/C=C/[C@H]1O[C@@H](n2ccc(=O)[nH]c2=O)[C@H](O)[C@@H]1O)NCc1ccccn1,inactive,–
Cc1ccc(C)c(-n2cc(CN3CCN(C(=O)c4ncn[nH]4)CC3)c(-c3ccccc3)n2)c1,inactive,–
CCOc1ccccc1NC(=O)Cn1c(=O)n(Cc2ccco2)c(=O)c2sc3ccccc3c21,inactive,–
CC(C)(C)C1CCc2c(sc3nc(SCC(N)=O)nc(N)c23)C1 (configuration not stated),16.4 µM (active),–

Compound,Potency,"activity change, negative = growth inhibition"
C/C(CC(=O)NC(C)(C)C)=N\NC(=O)c1ccco1,inactive,–
Cc1cc(C)n2c(NCc3ccccc3)c(CC(C)C)nc2n1,14.6 µM (active),–
CC(C)Cc1oc(C(=O)O)cc1CN,inactive,–
Cc1cccc(N2CCN(C3=C(c4ccccc4)C(=O)c4ccccc43)CC2)c1C,7.31 µM (active),–
COc1ccc(-c2nnc(-c3ccc4ccccc4c3)o2)cc1,inactive,–
CCC(=O)N1CCc2cc(Br)cc(S(=O)(=O)NCc3ccc(Cl)cc3)c21,inactive,–
CC(C)(C)N(CC#CCC(O)(c1ccccc1)C1CCCC1)CCO (configuration not stated),inactive,–
Cc1ccc(NC(=O)COC(=O)CN2CCSC2=O)cc1F,inactive,–
O=C(COC(=O)c1ccccc1SCC(=O)N1CCCC1)Nc1ccccc1OC(F)F,inactive,–
Cc1noc(C)c1S(=O)(=O)N(C)C[C@H]1OCCCC[C@@H](C)Oc2ccc(NC(=O)CCCN(C)C)cc2C(=O)N([C@H](C)CO)C[C@@H]1C,inactive,–
COc1cccc(NC(=O)c2ccccc2N(Cc2ccccc2)S(C)(=O)=O)c1,inactive,–
COc1ccc(CCNC(=O)CN(c2ccccc2)S(=O)(=O)c2ccccc2)cc1,inactive,–
COc1ccc(S(=O)(=O)N2CCC(C(=O)OCC(=O)c3ccccc3)CC2)cc1[N+](=O)[O-],inactive,–
CC(C(=O)NC1CCS(=O)(=O)C1)N1C(=O)/C(=C/c2ccc(Cl)cc2)SC1=S (configuration not stated),inactive,–
COc1cccc(C(=O)NNC(=O)c2cccc(F)c2)c1,inactive,–
COC(=O)c1c(NC(=O)c2ccccc2F)sc2c1C(C(=O)OC)CC2 (configuration not stated),inactive,–
COC(=O)C1NN=C(C(=O)c2ccc(Br)cc2)C1c1cccc(Br)c1 (configuration not stated),inactive,–
Cc1cc(C)c2oc(C(=O)Nc3ccc(S(=O)(=O)Nc4nccc(C)n4)cc3)cc(=O)c2c1,inactive,–
COc1ccccc1NC(=O)CCC(=O)OC(C)C(=O)c1ccccc1 (configuration not stated),inactive,–
COc1ccc2c(c1)CCC/C2=N\OC(=O)c1ccccc1F,inactive,–
CCCC1OC23CCCCC2C(C#N)(C#N)C1(C#N)C(=N)O3 (configuration not stated),5.8 µM (active),–
Cc1ccccc1CSCCNC(=O)C1CCN(S(=O)(=O)Cc2ccccc2)CC1,inactive,–
O=C(NCCS(=O)(=O)N1CCN(c2ccc(F)cc2)CC1)c1ccccc1Br,inactive,–
Cc1ccc(OCCC(=O)Nc2ccc(S(=O)(=O)Nc3nccs3)cc2)cc1,inactive,–
Cc1cc(NC(=O)COc2ccc([N+](=O)[O-])cc2)no1,inactive,–
Cc1ccc(F)c(S(=O)(=O)NC(=O)C2(C)CCN2C(=O)CCc2cccs2)c1 (configuration not stated),inactive,–

Compound,Potency,"activity change, negative = growth inhibition"
O=C(O)CSc1nccc2ccccc12,inactive,–
CC(C)(C)NC(=O)Cn1cnc2cc([N+](=O)[O-])ccc2c1=O,inactive,–
CCCCC(=O)Nc1nnc(S(=O)(=O)N(C)Cc2ccco2)s1,inactive,–
O=C(Nc1cccc(Cl)c1)OCc1ccccn1,inactive,–
COC(=O)C[C@@H]1C=C[C@@H](NS(=O)(=O)c2cccc(OC)c2)[C@@H](CO)O1,inactive,–
Cc1ccc2nc(NC(=O)C3CCN(S(=O)(=O)c4ccc5c(c4)oc(=O)n5C)CC3)sc2c1,5.8 µM (active),–
Cc1cccc(N2CCN(C(=O)/C=C/c3ccco3)CC2)c1C,16.4 µM (active),–
O=C(Nc1nnc(-c2ccccc2)o1)c1cccc(S(=O)(=O)N2CCOCC2)c1,13 µM (active),–
CCOc1ccc(CNC(=O)CCC(=O)N2CCSc3ccccc32)cc1,inactive,–
COc1cccc(CCNC(=O)c2cccc(NC(=O)C3=C(C)OCCS3)c2)c1,23.1 µM (active),–
CC1=C(C(=O)Nc2cccc(C(=O)NCC(C)c3ccccc3)c2)SCCO1 (configuration not stated),16.4 µM (active),–
COc1ccc(-c2noc(CSc3nnc(-c4ccccc4)n3-c3ccc(F)cc3)n2)c(OC)c1,11.6 µM (active),–
O=[N+]([O-])c1c(NCCO)cc(Sc2nc3ccccc3s2)c2nonc12,0.82 µM (active),–
Cc1ccc(S(=O)(=O)N/N=C(\c2ccccc2)C2CC2)cc1,inactive,–
CCCNC(=O)c1cc(C2CCCCN2C(=O)OC)on1 (configuration not stated),inactive,–
COc1ccc(CCNC(=O)NS(=O)(=O)c2ccc(C)cc2)cc1OC,inactive,–
O=C(CSc1nc(-c2ccco2)cc(C(F)(F)F)n1)N1CCc2ccccc2C1,inactive,–
CCOc1cccc(C(=O)Nc2nnc(-c3cccs3)s2)c1,inactive,–
O=C1Oc2ccccc2C(=O)/C1=C/c1ccccc1O,5.8 µM (active),–
C/C=C/NNC(=O)Cc1ccc(OC)cc1,3.55 µM (active),–
S=c1[nH]nc(COc2ccccc2)n1-c1ccccc1,inactive,–
CC1CN(C(=O)CCC(=O)NC2CCN(Cc3ccccc3)CC2)c2ccccc2O1 (configuration not stated),23.1 µM (active),–
O=C(OCc1ccc([N+](=O)[O-])cc1)C1CC(=O)N(Cc2ccccc2Cl)C1 (configuration not stated),inactive,–
O=C(Nc1ccn(Cc2ccccc2)n1)c1cccc(F)c1,inactive,–
COc1ccc(-c2cn3nc(N4CCCC(C(=O)NCCCOC(C)C)C4)sc3n2)cc1 (configuration not stated),13 µM (active),–
CC(C)c1nc(SCC(=O)NC(=O)NC(C)(C)C)n[nH]1,inactive,–

Compound,Potency,"activity change, negative = growth inhibition"
CCOC(=O)C1CCCN(C(=O)c2ccc(-n3ccc4ccccc43)s2)C1 (configuration not stated),18.4 µM (active),–
CCc1ccc(NC(=O)Cn2nc(C)c([N+](=O)[O-])c2C)cc1,inactive,–
O=C(c1ccc(S(=O)(=O)c2ccccc2)cc1)N1CCCCCC1,inactive,–
COc1ccc2nc(Nc3nc(-c4ccncc4)cs3)sc2c1,inactive,–
COC(=O)c1c(C)oc2ccc(N(C(=O)Oc3ccccc3)S(=O)(=O)c3ccccc3)cc12,20.6 µM (active),–
CCOc1ccc(/C(O)=C2\C(=O)C(=O)N(c3ccc(OC)cc3)C2c2ccccc2[N+](=O)[O-])cc1 (configuration not stated),inactive,–
C(=Nc1ccc(/C=C/c2ccnc3ccccc23)cc1)Nc1ccc(/C=C/c2ccnc3ccccc23)cc1,10 µM (active),–
N#CC1=C(N)OC2=C(C(=O)CCC2)C1C1CC=CCC1 (configuration not stated),inactive,–
COc1ccc(CCNc2ncnc3sc(C(=O)N4CCCC4)c(C)c23)cc1OC,–,3.59% [at 9.04 µM]
CCc1ccccc1NC(=O)c1ccc(F)c(S(=O)(=O)NC2CCCCCC2)c1,inactive,–
OCCc1ccc(NCCc2ccco2)cc1,inactive,–
COc1cc(C(C(=O)NC2CCCC2)N(Cc2ccccc2)C(=O)c2snc(C(N)=O)c2N)ccc1O (configuration not stated),inactive,–
Cc1cc(C)cc(NC(=O)CSc2nc(=O)n(CCN3CCOCC3)c3c2CCC3)c1,inactive,–
O=C(C1=C(O)C(=O)N(Cc2ccccc2)C1c1ccco1)c1ccco1 (configuration not stated),inactive,–
O=C(Cc1ccccc1)N1N=C(c2ccncc2)CC1(O)C(F)(F)F (configuration not stated),inactive,–
Brc1ccc(/C=N/N2CCN(C3c4ccccc4-c4ccccc43)CC2)s1,inactive,–
CC(=O)N1CCN(CC(C)(C)NS(=O)(=O)c2ccc(C)cc2)CC1,inactive,–
COC(=O)CSc1nc(C2CC2)nc2ccccc12,inactive,–
O=C(Nc1nc2ccc([N+](=O)[O-])cc2s1)c1ccc(S(=O)(=O)N2CCCc3ccccc32)cc1,4.61 µM (active),–
CC(=O)Nc1ccc(C(=O)Nc2cc(S(=O)(=O)N3CCOCC3)ccc2N2CCOCC2)cc1,inactive,–
O=C(COC(=O)c1cc(=O)[nH]c2ccccc12)NCc1cccc(Cl)c1,inactive,–
Cn1c(=O)c2c(ncn2CCc2ccccc2)n(C)c1=O,inactive,–
O=C(COc1ccc(S(=O)(=O)N2CCCC2)cc1[N+](=O)[O-])N1CCCCC1,inactive,–
Cc1cccc(C2c3c(n(C)c(=O)n(C)c3=O)N=C3c4ccccc4C(=O)C32)c1 (configuration not stated),8.2 µM (active),–
